Measured values as given in PubChem BioAssay (Tox21).
Results filed as inconclusive are left out. Where a call stands in place of a potency, no number is given. Calls of active or inactive are those of the source. Unless noted, calls follow the shape of the full dose curve.

experiment: qHTS assay for small molecule agonists of the p53 signaling pathway - cell viability (AID 651633); conditions: p53RE-bla HCT-116 viability, ATP luminescence, 16 h; series mostly up to 83.3 µM;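 also: p53RE-bla HCT reporter cells with a stable beta-lactamase p53 reporter; nearly all actives have a fitted effect of over 30% in size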
Procedure, shortened: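 Viability counter-read: CellTiter-Glo luminescence (30 min, room temperature) in the same p53RE-bla plates. These plates had been exposed to compounds for 16 h at 37 C.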

SMILES | Potency
CCNCCO | inactive
O=C(CC(=O)C(F)(F)F)c1ccccc1 | inactive
CCCCCCCOC(=O)CCC | inactive
CCCCNc1ccc(C(=O)OCCN(CC)CC)cc1 | inactive
C[C@@H]1CN(c2c(F)c(F)c3c(=O)c(C(=O)O)cn(C4CC4)c3c2F)C[C@H](C)N1 | inactive

experiment: qHTS assay for small molecules that induce genotoxicity in human embryonic kidney cells expressing luciferase-tagged ATAD5 - cell viability (AID 651634); conditions: HEK293T ATAD5-luc cells viability, CellTiter-Fluor, 15.5 h; series mostly up to 83.3 µM; also: nearly all actives have a fitted effect of over 25% in size; also: potency is read from the fitted curve at half-maximal effect
Procedure, shortened: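 Cells (HEK293T, luciferase-tagged ATAD5) are seeded at 2,000 per well, dosed with compound or DMSO vehicle, and incubated 15.5 hr at 37C and 5% CO2. CellTiter-Fluor is added for 30 min before fluorescence is measured.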

SMILES | Potency
O=CCCc1ccccc1 | inactive
CC1=C2[C@H](/C=C(\C)C(=O)O)CC[C@@H](C)[C@H]2CC1 | inactive
Oc1ccccc1F | inactive
CCOc1ccc(NC(N)=O)cc1 | inactive
COc1ccc2nc(NC(=O)Nc3ccccc3)sc2c1 | inactive
CCC/C=C/CO | inactive
CN1C(=O)CC(c2ccccc2)C1=O (configuration not stated) | inactive
Cc1ccc(C(C)C)cc1O | inactive
Cc1c[nH]c(=S)[nH]c1=O | inactive
CCOc1ccc(OCC)c(Cl)c1 | inactive
Cc1ccc([N+](=O)[O-])c(N)c1 | inactive
CN1CCN(C2=Nc3ccccc3Oc3ccc(Cl)cc32)CC1 | inactive
CC(C)O | inactive
CN1[C@@H]2CC[C@H]1CC(OC(=O)c1c[nH]c3ccccc13)C2 (some centres not stated) | inactive
CN1CCC[C@@H]1Cc1c[nH]c2ccc(CCS(=O)(=O)c3ccccc3)cc12 | inactive
CC1CN(c2ccccc2)NC1=O (configuration not stated) | inactive
CC(C)=CCCC(C)CCOC=O (configuration not stated) | 54.5 µM (active)
O=C1CCCCC1C1CCCCC1 (configuration not stated) | inactive
CCC(=O)c1ccc2c(c1)N(CCCN(C)C)c1ccccc1S2 | inactive
CN(C)CCOc1ccccc1Cc1ccccc1 | inactive
CCOc1ccc(NS(=O)(=O)c2ccc(N)cc2)nn1 | inactive
Cn1cnc2c(F)c(Nc3ccc(Br)cc3Cl)c(C(=O)NOCCO)cc21 | inactive
CCCCCCCCCCCCCCCCOP(=O)([O-])OCC[N+](C)(C)C | inactive
CCCCCCCCCCCCOCCOS(=O)(=O)O | inactive
CCNCCO | inactive
O=[N+]([O-])c1nccn1CO[C@@H](CO)[C@H](O)CO | inactive
CCCCNc1ccc(C(=O)OCCN(CC)CC)cc1 | inactive

experiment: qHTS assay for small molecule disruptors of the mitochondrial membrane potential - cell viability (AID 720634); conditions: HepG2 viability, ATP luminescence (CellTiter-Glo), 1 h; series mostly up to 83.2 µM; also: nearly all actives have a fitted effect of over 20% in size; also: potency is read from the fitted curve at half-maximal effect
Procedure, shortened: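 Cytotoxicity was measured by ATP quantitation in HepG2 wells that had first been treated with compound for 1 hr and stained with m-MPI dye; CellTiter-Glo incubation was 30 min at room temperature.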

SMILES | Potency
O=CCCc1ccccc1 | inactive
CC1=C2[C@H](/C=C(\C)C(=O)O)CC[C@@H](C)[C@H]2CC1 | inactive
Oc1ccccc1F | inactive
CCOc1ccc(NC(N)=O)cc1 | inactive
COc1ccc2nc(NC(=O)Nc3ccccc3)sc2c1 | 6.68 µM (active)
CCC/C=C/CO | inactive
CN1C(=O)CC(c2ccccc2)C1=O (configuration not stated) | inactive
Cc1ccc(C(C)C)cc1O | inactive
Cc1c[nH]c(=S)[nH]c1=O | inactive
CC1=NN(c2cc(Cl)c(S(=O)(=O)O)cc2Cl)C(=O)C1N=Nc1ccc(S(=O)(=O)O)cc1 (configuration not stated) | inactive
CCOc1ccc(OCC)c(Cl)c1 | inactive
Cc1ccc([N+](=O)[O-])c(N)c1 | inactive
CCCCN1C[C@H](O)[C@@H](O)[C@H](O)[C@H]1CO | inactive
CN1CCN(C2=Nc3ccccc3Oc3ccc(Cl)cc32)CC1 | inactive
CC(C)O | inactive
CN1[C@@H]2CC[C@H]1CC(OC(=O)c1c[nH]c3ccccc13)C2 (some centres not stated) | inactive
CN1CCC[C@@H]1Cc1c[nH]c2ccc(CCS(=O)(=O)c3ccccc3)cc12 | inactive

SMILES | Potency
CC1CN(c2ccccc2)NC1=O (configuration not stated) | inactive
CCOC(=O)CS | inactive
Cc1cc2c(s1)Nc1ccccc1N=C2N1CCN(C)CC1 | inactive
O=C1CCCCC1C1CCCCC1 (configuration not stated) | inactive
CCC(=O)c1ccc2c(c1)N(CCCN(C)C)c1ccccc1S2 | inactive
CN(C)CCOc1ccccc1Cc1ccccc1 | inactive
CCOc1ccc(NS(=O)(=O)c2ccc(N)cc2)nn1 | inactive
Cn1cnc2c(F)c(Nc3ccc(Br)cc3Cl)c(C(=O)NOCCO)cc21 | inactive
CCCCCCCCCCCCCCCCOP(=O)([O-])OCC[N+](C)(C)C | inactive
CCN(CCCc1ccccc1)CCCc1ccccc1 | inactive
CCCCCCCCCCCCOCCOS(=O)(=O)O | inactive
CCNCCO | inactive
CCCCCCCOC(=O)CCC | inactive
O=[N+]([O-])c1nccn1CO[C@@H](CO)[C@H](O)CO | inactive
CCCCNc1ccc(C(=O)OCCN(CC)CC)cc1 | inactive
C[C@@H]1CN(c2c(F)c(F)c3c(=O)c(C(=O)O)cn(C4CC4)c3c2F)C[C@H](C)N1 | inactive

experiment: qHTS assay for small molecule disruptors of the mitochondrial membrane potential (AID 720635; active = well fitted inhibition curve with a large enough effect in the signal ratio in the repeat runs; the % refers to the signal ratio; also: potency is read from the fitted curve at half-maximal effect); conditions: HepG2 mitochondrial membrane potential, Mito-MPS dye ratio; series mostly up to 83.2 µM
Procedure, shortened: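 Mitochondrial membrane potential tracked with Mito-MPS dye, red aggregates (ex 540/em 590 nm) against green monomers (ex 490/em 535 nm). Compound treatment 1 hr at 37C, dye 30 min in HepG2.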

SMILES | Potency
Oc1ccccc1F | inactive
COc1ccc2nc(NC(=O)Nc3ccccc3)sc2c1 | 1.19 µM (active)
Cc1ccc(C(C)C)cc1O | 48.6 µM (active)
CC1=NN(c2cc(Cl)c(S(=O)(=O)O)cc2Cl)C(=O)C1N=Nc1ccc(S(=O)(=O)O)cc1 (configuration not stated) | inactive
Cc1ccc([N+](=O)[O-])c(N)c1 | inactive
CC(C)O | inactive
CN1[C@@H]2CC[C@H]1CC(OC(=O)c1c[nH]c3ccccc13)C2 (some centres not stated) | inactive
CN1CCC[C@@H]1Cc1c[nH]c2ccc(CCS(=O)(=O)c3ccccc3)cc12 | inactive
Cc1cc2c(s1)Nc1ccccc1N=C2N1CCN(C)CC1 | inactive
CN(C)CCOc1ccccc1Cc1ccccc1 | 2.66 µM (active)
CCOc1ccc(NS(=O)(=O)c2ccc(N)cc2)nn1 | inactive
CCNCCO | inactive
O=C(CC(=O)C(F)(F)F)c1ccccc1 | 15.6 µM (active)
CCCCCCCOC(=O)CCC | inactive
O=[N+]([O-])c1nccn1CO[C@@H](CO)[C@H](O)CO | inactive
CCCCNc1ccc(C(=O)OCCN(CC)CC)cc1 | inactive
C[C@@H]1CN(c2c(F)c(F)c3c(=O)c(C(=O)O)cn(C4CC4)c3c2F)C[C@H](C)N1 | inactive
